In ChEMBL document CHEMBL3433997, “St. Jude Leishmania screening dataset” (2016):

Biological target: Glucose transporter (Leishmania mexicana) (UniProt O61059)
Assay: ST_JUDE_LEISH: Cytotoxicity at 2uM final concentration against transgenic Leishmania Mexicana promastigotes LmGT2 that are glucose transport deficient and complemented with the L. Mexicana glucose transporter 2. Activity is measured by DNA content using SYBR green in vitro
Type: functional

Row | SMILES | inhibition
1 | COc1cc(Cc2cnc(N)nc2N)cc(OCCCCC2SC(=O)NC2=O)c1Br (stereo not given) | 5.43%
2 | O=C(Nc1ccc(-c2nc3ccc(NC(=O)c4ccc(Br)cc4)cc3[nH]2)cc1)c1ccc(Br)cc1 | -2.77%
3 | CN1CCCN(c2ccnc3cc4c(cc23)N(C(=O)c2ccccc2Cl)CC4)CC1 | -0.18%
4 | CC(C)(C(=O)Nc1ccc(C2CCC(NCC3CC3)CC2)c(Cl)c1)c1ccc(C(F)(F)F)cc1 (stereo not given) | -0.91%
5 | Cc1ccc(NC(=O)c2ccc(Cl)cc2)cc1-c1ccc(C(=O)Nc2ccncc2)cc1 | 0.29%
6 | N#CCOc1c(C2CCN(CCCCNC(=O)c3ccc(-c4ccc(C(F)(F)F)cc4)cc3)CC2)ccc2c1CCCC2 | 3.28%
7 | O=C(Nc1cn(-c2ccc(OCc3cccc(F)c3)c(Cl)c2)c2ncncc12)c1ccncc1 | 2.96%
8 | CCN(CC)CCN(CCCc1ccc(-c2ccc(C(F)(F)F)cc2)cc1)C(=O)Cn1c(CCc2cccc(F)c2F)nc(=O)c2ccccc21 | 2.33%
9 | O=C(/C=C/c1ccc(Cl)c(Cl)c1)NCCCCCN1CCC(C(=O)Nc2cccc(Cl)c2)CC1 | 2.09%
10 | CCC(CC)(Cc1ccccc1)NC(=O)[C@H](Cc1ccc(OC)c(OC)c1)Nc1ccc(C#N)c2ccccc12 | 3.47%
11 | O=C(Nc1cccc(CN2CCCN(Cc3cccc(F)c3)CC2)c1)c1ccc(Cl)c(Cl)c1 | 6.5%
12 | O=C(NCc1ccc(Cl)cc1)c1ccc(CN2CCCN(CC3CCCCC3)CC2)cc1 | 5.25%
13 | Cc1cc(=NN=Cc2ccccc2F)c2cc(F)ccc2[nH]1 | 0.82%
14 | Clc1cc(Nc2ccnc3ccc(Br)cc23)ccc1Oc1ccc2ccccc2c1Cl | 1.22%
15 | N#Cc1ccc(C2CCN(CC[C@H](N)Cc3ccc(Cl)s3)CC2)cc1 | 15.8%
16 | O=C(Nc1ccccc1)NC1CCN(CCC2(c3ccc(Cl)c(Cl)c3)COCN(C(=O)c3ccccc3)C2)C1 (stereo not given) | 4.63%
17 | CCOC(=O)c1ccc(NC(=O)N[C@@H](Cc2ccccc2)C(=O)NC2CCN(Cc3ccc(O)cc3)C2)cc1 (stereo not given in full) | -7.4%
18 | CCCNCc1ccc(-c2ccc(CN(C(=O)c3nn(-c4ccccc4)nc3C)C(C)CN(C)C)cc2)nc1 (stereo not given) | 6.31%
19 | CC1CCN(CC[C@H]2CCCN2S(=O)(=O)c2cccc(NC(=O)c3ccc(-c4ccccc4)cc3)c2)CC1 | -0.42%
20 | Cc1ccc(-n2c(=O)c3c(n4c(SC(C)C)nnc24)-c2ccccc2CC32CCCCC2)cc1 | 5.47%

Row | SMILES | inhibition
21 | CCOc1c(CNCCCNc2nc3ccccc3[nH]2)cc(Br)cc1OC | 4.2%
22 | CC(=O)Nc1cccc(C(=O)Nc2ccc(-c3ccc(-c4nc5cccc(C)c5[nH]4)s3)cc2)c1 | 0.04%
23 | COc1ccc(CN2CCN(CCCCNC(=O)c3ccc(NC(=O)c4ccc(Cl)cc4)cc3)CC2)c(OC)c1 | 6.03%
24 | COc1ccc(C=NNc2cc(C)nc3ccc(OC)cc23)c(OC)c1 | 2.56%
25 | C[C@@H](CNc1ccnc(Nc2ccc3[nH]c(=O)[nH]c3c2)n1)c1ccccc1 | -0.41%
26 | CC1CCN(C(=O)CSc2nc(-c3ccc(C(C)C)cc3)no2)CC1 | 6.14%
27 | CN(C)c1ccnc2ccc(NC(=O)Nc3ccnc4ccccc34)cc12 | 1.09%
28 | CN(C)c1cccc2c1nc(-c1ccco1)n2CC1CCCN1 (stereo not given) | -0.52%
29 | Nc1c(C(=O)NCCCCN2CCN(c3nsc4ccccc34)CC2)sc2ccccc12 | 2.39%
30 | O=C(NCCCCNCC(Cc1cccc(O)c1)c1ccccc1)c1ccc(NC(=O)c2ccc(Cl)cc2)cc1 (stereo not given) | -1.18%
31 | Cc1ccccc1N1CCN(c2ccc(C(=O)NC(C)C)cn2)CC1 | -1.79%
32 | CCNC(=O)Nc1ccc(-c2ccc(-c3nc4cccc(C)c4[nH]3)s2)cc1 | 7.95%
33 | O=C(NCCCCN1CCC(c2ccc3c(c2O)CCCC3)CC1)c1ccc(NC(=O)c2ccc(Cl)cc2)cc1 | 0.97%
34 | Cc1cc(NC(=O)Nc2ccc3ncccc3c2)c2ccccc2n1 | 1.94%
35 | c1ccc2c3c([nH]c2c1)C(c1ccc2c(c1)CCO2)N(c1ncnc(N2CCN(CCCN4CCOCC4)CC2)n1)CC3 (stereo not given) | 1.89%
36 | CC1CN(c2cnn(Cc3cccc(NC(=O)Nc4ccc(-c5ccccc5)cc4)c3)c(=O)c2Cl)CC(C)N1 (stereo not given) | 7.15%
37 | Fc1ccc2[nH]c(-c3cccc(-c4ccc(CNCCc5ccncc5)cc4)c3)nc2c1 | 11.4%
38 | CCCCCc1cnc2nc(N)nc(N)c2c1C | 12.4%
39 | Cc1cc(C)c(-c2n[nH]c3c2C(c2cccc(Cl)c2)N(Cc2ccco2)C3=O)c(O)c1 (stereo not given) | 1.37%
40 | CCOC(=O)C1CCN(CCOc2cc(NC(=O)/C=C/c3ccccc3Cl)ccc2Br)CC1 | 7.58%
